Screening results (PubChem BioAssay)
This is one part of a sample in which hits are shown more often than they occur.
Pf Dd2 growth = qHTS Primary assay for Inhibitors of Plasmodium falciparum Dd2 growth in vitro; Potency, µM (titrated, usually from 28.9 µM), actives largely listed as inhibitors; actives 4.3% (n = 120,000); P. falciparum Dd2 growth, SYBR Green, 72 h; active = well fitted inhibition curve with a large enough effect; also: nearly all actives have a fitted effect of over 65% in size
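Infected erythrocytes (Dd2, 0.3% parasitemia, 2.5% hematocrit final) are added to compound in RPMI-1640/Albumax II medium, grown 72 h at 37C in low oxygen, then lysed with saponin/Triton-X containing SYBR Green and read by fluorescence.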
A number is an active result; ! = not active in a repeat; [ ] = dose if it differs, or a comment.

What do the screens show for `CCCCN(CC)CCCNC(=O)c1cc2c(=O)oc3ccc(C)cc3c2s1`?
Pf Dd2 growth: inactive

Results for Cn1cc(-c2cnc3[nH]cc(CC(=O)NC4CCC4)c3c2)cn1 ?
Pf Dd2 growth: inactive

How did COc1ccc(NC(=O)Cn2c(-c3ccc(F)cc3)nc(C)c(CCO)c2=O)cc1Cl do in these assays?
Pf Dd2 growth: inactive

Results for C=Cc1ccc(Cn2c(=O)c(-c3noc(C)n3)c3n(c2=O)CCCCC3)cc1 ?
Pf Dd2 growth: inactive

How did O=[S+]([O-])(Nc1cccnc1)c1ccc2c(c1)OCCN(Cc1ccsc1)C2 do in these assays?
Pf Dd2 growth: inactive

How did CC(C)CNC[C@H]1O[C@H](Cc2cc(CN3CCOCC3)on2)CC[C@@H]1O do in these assays?
Pf Dd2 growth: inactive

How did O=C(Nc1ncc(-c2cccc(F)c2)c2c1OCC2)c1ccncc1 do in these assays?
Pf Dd2 growth: inactive

What do the screens show for `CC1=C[C@@H](CNS(=O)(=O)Cc2ccccc2)[C@H](C(C)C)C[C@H]1CC(=O)N1CCOCC1`?
Pf Dd2 growth: inactive

How did O=C(Nc1ccc2c(c1)N(C1CCCC1)C(=O)c1ccccc1S2)c1ccccc1 do in these assays?
Pf Dd2 growth: inactive

What do the screens show for `COC(=O)CNC(=O)NCCc1ncc(C)n1C1CCCC1`?
Pf Dd2 growth: inactive

Results for COc1cccc(-c2nc3c(c(SCc4ccccc4Cl)n2)Cc2c(CO)cnc(C)c2O3)c1 ?
Pf Dd2 growth: inactive

What do the screens show for `COCCOCc1nc(C2CCN(C(=O)NCc3ccc(C)cc3)CC2)no1`?
Pf Dd2 growth: inactive

What do the screens show for `O=C(NCc1ccccc1)c1cnc2n1CCN(Cc1cccc(O)c1)CC2`?
Pf Dd2 growth: inactive

Results for CNC(=O)C1CCCN(S(=O)(=O)c2ccccc2)CCC(=O)NCC1 (stereo not given) ?
Pf Dd2 growth: inactive

Results for O=C(c1cccnn1)N1CC(F)(F)C[C@H]1c1nc(-c2ccccc2)no1 ?
Pf Dd2 growth: inactive

How did O=c1[nH]c(C2CCCN(Cc3cccc(-c4cccs4)c3)C2)nc2ccc(F)cc12 (stereo not given) do in these assays?
Pf Dd2 growth: 8.9µM!

How did COCCN1CCCN(C(=O)c2cc(C)cc(C)c2)c2ccccc21 do in these assays?
Pf Dd2 growth: inactive

How did CC(C)Cc1cc(CC2(NC3CCOCC3)COC2)no1 do in these assays?
Pf Dd2 growth: inactive

How did CCc1ccc(S(=O)(=O)c2cn(C)c3cc(N4CCN(CC)CC4)c(F)cc3c2=O)cc1 do in these assays?
Pf Dd2 growth: inactive[5.79 µM]

How did COCc1nc(CCNC(=O)NC2CCCCC2)no1 do in these assays?
Pf Dd2 growth: inactive

What do the screens show for `CCN1C(=O)c2ccccc2Sc2ccc(NC(=O)N3CCN(c4cc(C)ccc4C)CC3)cc21`?
Pf Dd2 growth: inactive

What do the screens show for `Cc1ccc(/C=C/c2onc(C)c2S(=O)(=O)N2CCC(C(=O)N3CCN(c4cccc(C)c4)C(C)C3)CC2)cc1` (stereo not given)?
Pf Dd2 growth: inactive

Results for COc1ccc(CCNC(=O)c2ccc(-n3c(C)cc4c3CCC(C)C4)cc2)cc1OC (stereo not given) ?
Pf Dd2 growth: inactive[5.79 µM]

What do the screens show for `COc1ccc(C2(C(=O)N3CC4CC(C3)[C@H]3CCCC(=O)N3C4)CC2)cc1` (stereo not given in full)?
Pf Dd2 growth: inactive

What do the screens show for `Cc1cc(NC(=O)Cn2c(-c3cccc(Cl)c3)nc(C)c(CCO)c2=O)no1`?
Pf Dd2 growth: inactive

How did CC(=O)NCCC(=O)N1Cc2ccccc2CC2(CCN(CC3CCNC3)C2)C1 (stereo not given) do in these assays?
Pf Dd2 growth: inactive

What do the screens show for `Cc1ccc(-n2ncc(C(=O)NCc3cccs3)c2C2CCN(C(=O)OC(C)(C)C)CC2)cc1`?
Pf Dd2 growth: inactive

Results for COCCn1c(C)cnc1CC1CCCN(S(=O)(=O)c2cccc(F)c2)C1 (stereo not given) ?
Pf Dd2 growth: 8.9µM

What do the screens show for `COc1ccc(/C=C/CN2CCC(CCC(=O)Nc3ccccc3Cl)CC2)cc1`?
Pf Dd2 growth: inactive

What do the screens show for `CN(C)c1ccc(NC(=O)Cn2cc(S(=O)(=O)Cc3ccccc3Cl)c3ccccc32)cc1`?
Pf Dd2 growth: 7.9µM

How did COc1ccc(NC(=O)c2sc3nc4c(c(-c5ccc(OC)cc5)c3c2N)C(=O)CC(C)(C)C4)cc1 do in these assays?
Pf Dd2 growth: 1µM

How did COc1ccc(S(=O)(=O)N2CCN(C(=O)c3cc(-c4ccc(Br)cc4)n[nH]3)CC2)cc1OC do in these assays?
Pf Dd2 growth: inactive

How did Cc1ccc(NC(=O)CN2C(=O)NC3(CCCCC3)C2=O)c(Cl)c1 do in these assays?
Pf Dd2 growth: inactive

How did COc1cc(C(C(=O)O)N(C)Cc2c(C)nn(C)c2C)ccc1N (stereo not given) do in these assays?
Pf Dd2 growth: inactive

What do the screens show for `CCOC(=O)C1CCN(C(=O)c2c[nH]c3ncccc23)CC1`?
Pf Dd2 growth: inactive

Results for COc1ccc(NC(=O)c2ccc3c(c2)OCCN(Cc2ncccn2)C3)cc1F ?
Pf Dd2 growth: inactive

How did CC(C)(C)c1ccc(C(=O)Nc2ccc(C(O)[C@H]3COCC(=O)N3)cc2)cc1 (stereo not given in full) do in these assays?
Pf Dd2 growth: 10µM

How did COc1ccc(C(=O)N2CCN(S(=O)(=O)c3ccc(F)cc3)C[C@@H]2C(=O)N[C@H]2CCCNC2=O)cc1 do in these assays?
Pf Dd2 growth: inactive

Results for COc1ccc(S(=O)(=O)N2CCc3c(C(=O)NCc4ccccn4)cccc32)cc1 ?
Pf Dd2 growth: inactive

Results for Cc1ccc(C)c(NC(=O)CSc2nccn2-c2cccc(C)c2C)c1 ?
Pf Dd2 growth: 3.5µM

Results for CCc1nc(-c2c3n(c(=O)n(CC(=O)Nc4ccccc4C)c2=O)CCCCC3)no1 ?
Pf Dd2 growth: inactive

What do the screens show for `CC(C)NC(=O)[C@@H]1C[C@H](N)CN1C(=O)c1ccccc1-c1ncc[nH]1`?
Pf Dd2 growth: inactive

How did COC(=O)c1ccc(CN2C(=O)[C@@H]3C[C@@H](O)CN3C3(CN(C4CCN(C(C)=O)CC4)C3)C2=O)cc1 do in these assays?
Pf Dd2 growth: inactive

How did CC(C)N1C[C@H](O)C[C@H]1c1nnc2n1CCN(C(=O)c1ccsc1)CC2 do in these assays?
Pf Dd2 growth: inactive

Results for Cc1c(C(=O)Nc2ccc(Br)cc2F)oc2ccc(S(=O)(=O)N3CCC4(CC3)OCCO4)cc12 ?
Pf Dd2 growth: 13µM

Results for COc1ccc(-c2nc(C)nc3c2CCN(C(=O)c2ccccc2F)CC3)cc1 ?
Pf Dd2 growth: inactive

What do the screens show for `COc1ccccc1C(=O)Nc1ccc(-c2nc3cc(C)cc(C)c3o2)cc1`?
Pf Dd2 growth: inactive

What do the screens show for `CCn1cc(-c2ccc(OC)cc2)cc1C(=O)NC(C)c1cccnc1` (stereo not given)?
Pf Dd2 growth: inactive

How did CCS(=O)(=O)N1CCC2(CCC(=O)N(CC3CC3)CC2)CC1 do in these assays?
Pf Dd2 growth: inactive

What do the screens show for `Cc1cnc(C)c(-c2cc(O)c3c(c2)CN(C(=O)c2ccncn2)CCO3)n1`?
Pf Dd2 growth: inactive

How did Cc1ccc(S(=O)(=O)N(C)Cc2ccc(F)cc2)cc1 do in these assays?
Pf Dd2 growth: inactive

What do the screens show for `Fc1ccc(Nc2c(-c3ccccn3)nc3ccc(Cl)cn23)cc1`?
Pf Dd2 growth: 8.91µM

Results for O=C(NCc1ccccc1)N1CCC(N(C(=O)C2CC2)C2CCOCC2)CC1 ?
Pf Dd2 growth: inactive

Results for Cc1ccc(OCCSc2nc3ccc(NC(=O)COc4ccc(F)cc4)cc3s2)cc1 ?
Pf Dd2 growth: inactive

Results for O=C(c1cc(C2CC2)[nH]n1)N1CCC2(CC1)NC(=O)N(c1cccc(F)c1)N2 ?
Pf Dd2 growth: inactive

What do the screens show for `CC1CCN(Cc2c(O)ccc3c(=O)c(Oc4ccccc4Cl)c(C(F)(F)F)oc23)CC1`?
Pf Dd2 growth: 0.63µM

What do the screens show for `O=C(C[C@@H]1O[C@H](CNC(=O)C2CC2)[C@@H](O)[C@H]1O)Nc1ccccc1`?
Pf Dd2 growth: inactive
